Source: PubChem BioAssay AID1159580 (chemical genetic matrix, 2015)
About 2,000 (36%) of roughly 5,500 compounds were called active. Another 18% or so got no clear call; they are omitted. No stated cut-off is given here; in the data, active means normalized growth mostly below about 0.91 (no sharp cut-off); inconclusive means no clear call, values can overlap the other calls; inactive means mostly above about 0.92. The list shows a part of the results.

Assay: chemical genetic growth profiling, strain panel (AID 1159580);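 further: tested at 20 µM; growth read once vehicle control cultures reached saturation at 30 °C; 1 = growth at the plate median or of vehicle wells; lower values mean less growth of the strain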
Conditions: growth OD

Measured: normalized growth

C=CC(C1=CC(=O)C(OC)=CC1=O)c1ccccc1 (configuration not stated)
active: S. cerevisiae deletion strains, locus YJR075W, strain HOC1, hits give low values 0.88 | S. cerevisiae deletion strains, locus YKL160W, strain elf1, hits give low values 0.79 | S. cerevisiae deletion strains, locus YKL190W, strain CNB1, hits give low values 0.866 | S. cerevisiae deletion strains, locus YKR001C, strain vps1, hits give low values 0.774 | S. cerevisiae deletion strains, locus YLL001W, strain dnm1, hits give low values 0.885 | S. cerevisiae deletion strains, locus YLL026W, hits give low values 0.85 | S. cerevisiae deletion strains, locus YLR027C, strain aat2, hits give low values 0.808 | S. cerevisiae deletion strains, locus YLR039C, strain RIC1, hits give low values 0.519 | S. cerevisiae deletion strains, locus YLR113W, strain HOG1, hits give low values 0.663 | S. cerevisiae deletion strains, locus YLR221C, strain rsa3, hits give low values 0.734 | S. cerevisiae deletion strains, locus YLR258W, strain gsy2, hits give low values 0.875 | S. cerevisiae deletion strains, locus YLR262C, strain YPT6 (second series), hits give low values 0.518 | S. cerevisiae deletion strains, locus YLR262C, strain YPT6, hits give low values 0.405 | S. cerevisiae deletion strains, locus YLR320W, strain mms22, hits give low values 0.379 | S. cerevisiae deletion strains, locus YLR330W, strain CHS5, hits give low values 0.912 | S. cerevisiae deletion strains, locus YLR342W, strain FKS1 (second series), hits give low values 0.603 | S. cerevisiae deletion strains, locus YLR342W, strain FKS1, hits give low values 0.79 | S. cerevisiae deletion strains, locus YLR418C, strain cdc73, hits give low values 0.774 | S. cerevisiae deletion strains, locus YML032C, strain rad52, hits give low values 0.883 | S. cerevisiae deletion strains, locus YML120C, strain ndi1, hits give low values 0.864 | S. cerevisiae deletion strains, locus YMR125W, strain sto1, hits give low values 0.852 | S. cerevisiae deletion strains, locus YMR205C, strain PFK2, hits give low values 0.784 | S. cerevisiae deletion strains, locus YMR223W, strain ubp8, hits give low values 0.84 | S. cerevisiae deletion strains, locus YNL071W, strain lat1, hits give low values 0.213 | S. cerevisiae deletion strains, locus YNL209W, strain ssb2, hits give low values 0.908 | S. cerevisiae deletion strains, locus YNL233W, strain BNI4, hits give low values 0.808 | S. cerevisiae deletion strains, locus YNL248C, strain rpa49, hits give low values 0.842 | S. cerevisiae deletion strains, locus YNL307C, strain MCK1, hits give low values 0.302 | S. cerevisiae deletion strains, locus YOL147C, strain pex11, hits give low values 0.926 | S. cerevisiae deletion strains, locus YOR070C, strain gyp1, hits give low values 0.79 | S. cerevisiae deletion strains, locus YOR106W, strain vam3, hits give low values 0.739 | S. cerevisiae deletion strains, locus YOR184W, strain ser1, hits give low values 0.536 | S. cerevisiae deletion strains, locus YOR231W, strain MKK1, hits give low values 0.853 | S. cerevisiae deletion strains, locus YOR270C, strain vph1, hits give low values 0.761 | S. cerevisiae deletion strains, locus YPL051W, strain arl3, hits give low values 0.737 | S. cerevisiae deletion strains, locus YPL078C, strain atp4, hits give low values 0.868 | S. cerevisiae deletion strains, locus YPL240C, strain hsp82, hits give low values 0.904 | S. cerevisiae deletion strains, locus YPL256C, strain CLN2, hits give low values 0.75 | S. cerevisiae deletion strains, locus YPR163C, strain tif3, hits give low values 0.766 | S. cerevisiae deletion strains, strain wtn01, hits give low values 0.846 | S. cerevisiae strains, strain wild type, hits give low values 0.805
inactive: S. cerevisiae deletion strains, locus YKL009W, strain mrt4, hits give low values 0.905 | S. cerevisiae deletion strains, locus YKL068W, hits give low values 0.977 | S. cerevisiae deletion strains, locus YKL085W, strain MDH1 (second series), hits give low values 0.954 | S. cerevisiae deletion strains, locus YKL085W, strain MDH1, hits give low values 0.954 | S. cerevisiae deletion strains, locus YKR026C, strain gcn3, hits give low values 0.987 | S. cerevisiae deletion strains, locus YKR091W, strain srl3, hits give low values 0.995 | S. cerevisiae deletion strains, locus YLL041C, strain sdh2, hits give low values 0.978 | S. cerevisiae deletion strains, locus YLR058C, strain SHM2, hits give low values 0.953 | S. cerevisiae deletion strains, locus YLR102C, strain apc9, hits give low values 0.949 | S. cerevisiae deletion strains, locus YLR268W, strain sec22, hits give low values 0.888 | S. cerevisiae deletion strains, locus YLR357W, strain rsc2, hits give low values 1.04 | S. cerevisiae deletion strains, locus YLR370C, strain arc18, hits give low values 0.949 | S. cerevisiae deletion strains, locus YLR371W, strain rom2, hits give low values 0.937 | S. cerevisiae deletion strains, locus YLR384C, strain iki3, hits give low values 0.978 | S. cerevisiae deletion strains, locus YML016C, strain PPZ1, hits give low values 0.959 | S. cerevisiae deletion strains, locus YML124C, strain tub3, hits give low values 0.963 | S. cerevisiae deletion strains, locus YMR058W, strain fet3, hits give low values 0.921 | S. cerevisiae deletion strains, locus YMR078C, strain ctf18, hits give low values 0.928 | S. cerevisiae deletion strains, locus YMR129W, hits give low values 0.988 | S. cerevisiae deletion strains, locus YMR231W, strain pep5, hits give low values 1.01 | S. cerevisiae deletion strains, locus YMR263W, strain SAP30, hits give low values 0.926 | S. cerevisiae deletion strains, locus YMR307W, strain GAS1, hits give low values 0.864 | S. cerevisiae deletion strains, locus YNL067W, strain RPL9B, hits give low values 0.873 | S. cerevisiae deletion strains, locus YNL128W, strain TEP1, hits give low values 0.906 | S. cerevisiae deletion strains, locus YNL153C, strain GIM3, hits give low values 0.972 | S. cerevisiae deletion strains, locus YNL183C, strain NPR1, hits give low values 0.871 | S. cerevisiae deletion strains, locus YNL250W, strain rad50, hits give low values 0.956 | S. cerevisiae deletion strains, locus YNL271C, strain bni1, hits give low values 0.958 | S. cerevisiae deletion strains, locus YNL298W, strain CLA4, hits give low values 0.919 | S. cerevisiae deletion strains, locus YNL322C, strain KRE1 (second series), hits give low values 0.969 | S. cerevisiae deletion strains, locus YNL322C, strain KRE1, hits give low values 0.928 | S. cerevisiae deletion strains, locus YNR049C, strain mso1, hits give low values 0.992 | S. cerevisiae deletion strains, locus YNR052C, strain pop2, hits give low values 0.954 | S. cerevisiae deletion strains, locus YOL006C, strain TOP1, hits give low values 0.69 | S. cerevisiae deletion strains, locus YOL012C, strain htz1 0.631 | S. cerevisiae deletion strains, locus YOR001W, strain rrp6, hits give low values 0.943 | S. cerevisiae deletion strains, locus YOR061W, strain CKA2, hits give low values 0.956 | S. cerevisiae deletion strains, locus YOR069W, strain VPS5, hits give low values 0.958 | S. cerevisiae deletion strains, locus YOR080W, strain dia2, hits give low values 0.996 | S. cerevisiae deletion strains, locus YOR083W, strain WHI5, hits give low values 0.905 | S. cerevisiae deletion strains, locus YOR136W, strain idh2, hits give low values 0.942 | S. cerevisiae deletion strains, locus YOR144C, strain elg1, hits give low values 0.973 | S. cerevisiae deletion strains, locus YOR265W, strain rbl2, hits give low values 0.93 | S. cerevisiae deletion strains, locus YOR290C, strain snf2, hits give low values 0.89 | S. cerevisiae deletion strains, locus YOR316C, strain cot1, hits give low values 0.96 | S. cerevisiae deletion strains, locus YPL055C, strain LGE1, hits give low values 0.816 | S. cerevisiae deletion strains, locus YPL106C, strain sse1, hits give low values 1.03 | S. cerevisiae deletion strains, locus YPL241C, strain CIN2, hits give low values 0.962 | S. cerevisiae deletion strains, locus YPR119W, strain clb2, hits give low values 0.966 | S. cerevisiae deletion strains, locus YPR141C, strain kar3, hits give low values 0.971 | S. cerevisiae deletion strains, locus YPR167C, strain met16, hits give low values 0.959
